# Test results: ChEMBL document CHEMBL5308504, “Tm Shift (DSF) assay results for EUbOPEN Chemogenomics Library” (2023)
# Tests used:
# Conditions in all cases: Compound concentration 20.0 uM, Protein concentration 2.0 uM, Result type QC Liability
# [1] = molecular target: Tyrosine-protein kinase ABL1 (Homo sapiens) (UniProt P00519)
# [2] = molecular target: Cyclin-dependent kinase 2 (Homo sapiens) (UniProt P24941)
# [3] = molecular target: Casein kinase I isoform delta (Homo sapiens) (UniProt P48730)
# [4] = molecular target: Glycogen synthase kinase-3 beta (Homo sapiens) (UniProt P49841)
# [5] = molecular target: Mitogen-activated protein kinase 1 (Homo sapiens) (UniProt P28482)
# [6] = molecular target: T1, Aurora kinase A (Homo sapiens) (UniProt O14965)
# T1 sequence (whole entry): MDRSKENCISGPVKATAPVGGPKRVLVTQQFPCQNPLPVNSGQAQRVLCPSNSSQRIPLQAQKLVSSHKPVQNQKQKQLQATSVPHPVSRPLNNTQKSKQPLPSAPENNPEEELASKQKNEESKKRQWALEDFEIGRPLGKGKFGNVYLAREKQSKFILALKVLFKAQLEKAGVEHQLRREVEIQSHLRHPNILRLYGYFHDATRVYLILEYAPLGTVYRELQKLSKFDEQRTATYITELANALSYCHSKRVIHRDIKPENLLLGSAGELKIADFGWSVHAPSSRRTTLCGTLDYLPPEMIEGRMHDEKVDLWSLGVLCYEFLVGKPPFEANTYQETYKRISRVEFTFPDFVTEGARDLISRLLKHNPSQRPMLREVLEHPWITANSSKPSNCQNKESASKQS
# Casein kinase I isoform delta (Homo sapiens), sequence (P48730 whole entry, looked up, canonical isoform): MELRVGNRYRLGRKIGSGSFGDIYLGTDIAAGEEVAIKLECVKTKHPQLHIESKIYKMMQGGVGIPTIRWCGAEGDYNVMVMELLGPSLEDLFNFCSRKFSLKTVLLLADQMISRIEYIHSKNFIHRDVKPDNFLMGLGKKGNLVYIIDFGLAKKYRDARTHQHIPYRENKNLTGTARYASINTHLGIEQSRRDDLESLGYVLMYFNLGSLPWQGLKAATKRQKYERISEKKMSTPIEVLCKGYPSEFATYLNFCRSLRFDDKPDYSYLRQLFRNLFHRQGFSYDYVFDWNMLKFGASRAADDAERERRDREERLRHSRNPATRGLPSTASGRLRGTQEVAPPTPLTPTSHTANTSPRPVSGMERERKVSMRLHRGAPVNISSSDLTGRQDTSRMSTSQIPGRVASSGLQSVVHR
# Mitogen-activated protein kinase 1 (Homo sapiens), sequence (P28482 whole entry): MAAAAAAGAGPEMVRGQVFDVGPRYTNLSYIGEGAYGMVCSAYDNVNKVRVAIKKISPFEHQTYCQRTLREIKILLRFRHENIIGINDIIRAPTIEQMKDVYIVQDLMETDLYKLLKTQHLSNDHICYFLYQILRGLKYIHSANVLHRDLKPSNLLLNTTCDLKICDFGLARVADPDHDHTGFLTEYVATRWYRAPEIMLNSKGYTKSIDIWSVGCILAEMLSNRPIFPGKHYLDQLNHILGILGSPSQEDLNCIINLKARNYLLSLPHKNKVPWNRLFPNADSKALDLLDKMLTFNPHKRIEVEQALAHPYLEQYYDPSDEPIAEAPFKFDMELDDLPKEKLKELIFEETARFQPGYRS
# Tyrosine-protein kinase ABL1 (Homo sapiens), sequence (P00519 whole entry): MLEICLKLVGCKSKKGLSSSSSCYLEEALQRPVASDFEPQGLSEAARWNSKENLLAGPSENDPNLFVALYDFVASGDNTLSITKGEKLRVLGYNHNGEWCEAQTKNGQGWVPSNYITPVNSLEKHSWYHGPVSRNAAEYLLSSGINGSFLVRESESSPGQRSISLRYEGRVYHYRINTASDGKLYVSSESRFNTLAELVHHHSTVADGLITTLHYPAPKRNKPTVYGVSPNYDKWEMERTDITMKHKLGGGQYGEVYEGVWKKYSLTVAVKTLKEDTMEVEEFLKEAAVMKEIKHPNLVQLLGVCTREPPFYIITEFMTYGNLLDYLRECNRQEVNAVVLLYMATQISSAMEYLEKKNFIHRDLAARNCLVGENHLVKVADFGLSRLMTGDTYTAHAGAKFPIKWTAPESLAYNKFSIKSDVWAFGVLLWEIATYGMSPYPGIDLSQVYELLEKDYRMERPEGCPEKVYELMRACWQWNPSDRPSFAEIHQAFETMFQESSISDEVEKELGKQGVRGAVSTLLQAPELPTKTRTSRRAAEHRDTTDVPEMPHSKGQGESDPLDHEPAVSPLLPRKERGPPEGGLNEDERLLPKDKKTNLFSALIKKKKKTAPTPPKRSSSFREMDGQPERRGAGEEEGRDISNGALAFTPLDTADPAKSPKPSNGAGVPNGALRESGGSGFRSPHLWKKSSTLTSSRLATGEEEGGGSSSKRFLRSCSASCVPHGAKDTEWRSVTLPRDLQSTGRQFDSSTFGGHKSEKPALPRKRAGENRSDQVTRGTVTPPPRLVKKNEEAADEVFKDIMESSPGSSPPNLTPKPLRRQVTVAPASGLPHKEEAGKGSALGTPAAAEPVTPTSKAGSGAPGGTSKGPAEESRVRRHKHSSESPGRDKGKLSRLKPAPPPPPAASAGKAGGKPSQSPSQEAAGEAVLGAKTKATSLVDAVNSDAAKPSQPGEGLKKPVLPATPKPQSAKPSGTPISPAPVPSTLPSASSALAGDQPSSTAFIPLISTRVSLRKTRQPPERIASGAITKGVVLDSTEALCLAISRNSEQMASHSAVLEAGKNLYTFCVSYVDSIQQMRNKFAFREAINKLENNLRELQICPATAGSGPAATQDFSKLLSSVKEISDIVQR
# Glycogen synthase kinase-3 beta (Homo sapiens), sequence (P49841 whole entry, looked up): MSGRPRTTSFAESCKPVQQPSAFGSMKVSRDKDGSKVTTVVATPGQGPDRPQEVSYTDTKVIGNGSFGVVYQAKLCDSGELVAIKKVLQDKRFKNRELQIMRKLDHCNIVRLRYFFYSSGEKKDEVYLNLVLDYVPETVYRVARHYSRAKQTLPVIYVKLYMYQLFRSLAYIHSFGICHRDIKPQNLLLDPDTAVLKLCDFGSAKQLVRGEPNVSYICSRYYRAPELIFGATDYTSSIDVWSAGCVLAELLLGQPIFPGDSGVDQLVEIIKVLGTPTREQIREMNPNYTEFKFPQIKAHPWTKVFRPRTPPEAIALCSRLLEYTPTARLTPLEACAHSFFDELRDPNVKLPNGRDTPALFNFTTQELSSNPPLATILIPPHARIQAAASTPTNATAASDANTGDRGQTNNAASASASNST
SMILES,ΔTm [1],ΔTm [2],ΔTm [3],ΔTm [4],ΔTm [5],ΔTm [6]
O=C(Nc1ccc(N2CCC(C(=O)N3CCOCC3)CC2)cc1)c1cnc(Oc2ccccc2)nc1,0.2 °C,0.87 °C,0.06 °C,-0.13 °C,0.13 °C,-0.24 °C
N#Cc1c(SCc2csc(-c3ccc(Cl)cc3)n2)nc(N2CCCC2)c(C#N)c1-c1ccc(OCCO)cc1,-0.51 °C,0.34 °C,-2.01 °C,0 °C,4.1 °C,-0.18 °C
CNC(=O)c1c[nH]c2ccc(Nc3nccc(-c4ccccn4)n3)cc12,2 °C,1.28 °C,0.6 °C,2.67 °C,0.16 °C,1.47 °C
Nc1ncc2c(n1)-c1c([nH]c3ccc(C4=CCOCC4)cc13)CCC2,0.44 °C,1.02 °C,2.29 °C,0.71 °C,-0.03 °C,1.93 °C
Cc1cc2c(cc(C(=O)N[C@H](CO)c3ccc(S(=O)(=O)CC(=O)O)cc3)n2C)c(Cl)c1Cl,1.12 °C,-0.15 °C,-1.41 °C,-0.78 °C,0.62 °C,3.77 °C
CC1CNCCc2c1nc1ccnn1c2N1CC(C(=O)N2CCC(C)(C)C2)C1 (centres undefined),0.04 °C,0.37 °C,0.46 °C,-0.58 °C,0.2 °C,-0.21 °C
Cc1[nH]nc(C(F)(F)F)c1Cc1sc2c(c1C(=O)N1C[C@](C)(O)CO1)c(=O)n(C)c(=O)n2C(C)C,0.24 °C,0.67 °C,-0.27 °C,0.32 °C,0.23 °C,-0.32 °C
CC(C)(C)NC(=O)c1cncn1C1CCN(c2ccc(-c3nnc(C(F)(F)F)o3)cn2)CC1,1.4 °C,0.97 °C,0.21 °C,-0.09 °C,0.18 °C,0.23 °C
Cc1cc(NC(=O)c2cccc(NC(=O)/C=C/CN(C)C)c2)ccc1Nc1nccc(-c2cccnc2)n1,3.79 °C,1.64 °C,4.02 °C,6.68 °C,1.52 °C,5.38 °C
CCN1C(=O)N(c2c(F)c(OC)cc(OC)c2F)Cc2cnc3[nH]c(CN4CCOCC4)cc3c21,0.38 °C,6.96 °C,0.58 °C,-0.33 °C,0.45 °C,1.85 °C
CC(C)(C)OC(=O)CN(Cc1ccc(Cl)cc1)Cc1ccc([N+](=O)[O-])s1,0.48 °C,0.83 °C,0.3 °C,-0.54 °C,0.12 °C,-1.37 °C
Cn1c(C(=O)N[C@@H](CO)c2ccc(C(=O)O)cc2)cc2cc(Cl)ccc21,-0.2 °C,0.54 °C,0.58 °C,0.38 °C,-0.04 °C,0.34 °C
C/C(=C\C(=O)Nc1ccccc1C(=O)O)c1ccc2ccccc2c1,-0.72 °C,-0.23 °C,0.09 °C,0 °C,0.8 °C,1.85 °C
CC(=O)Nc1c(F)cc(C(=O)N[C@H]2CC[C@H](O)CC2)cc1O[C@@H](C)c1ccccc1,0.21 °C,0.97 °C,-0.03 °C,-0.82 °C,0.43 °C,-0.15 °C
COc1cc(-c2cc3ncccc3c(O[C@@H](C)[C@H]3CNC(=O)C3)n2)cc(OC)c1OC,0.48 °C,0.19 °C,1.43 °C,-0.57 °C,0.06 °C,2.08 °C
CNC(=O)COc1cc2cc(Nc3nc(N4C[C@H](C)C[C@H](C)C4)ncc3Cl)ccc2n(C)c1=O,-0.28 °C,0.46 °C,0.11 °C,-0.11 °C,0.15 °C,0.07 °C
Cc1cc(C2CCCNC2)ccc1Nc1ncc(Br)c(NCc2cccc3c2C(C)(C)C(=O)N3)n1 (centres undefined),1.52 °C,2.03 °C,0.34 °C,1.91 °C,2.1 °C,3.81 °C
O=C1Nc2ccc(I)cc2/C1=C/c1cc(Br)c(O)c(Br)c1,2.98 °C,0.35 °C,0.18 °C,-1.46 °C,0.48 °C,-0.27 °C
Cc1cc2c(-c3ccco3)cnc(N[C@H]3CCN(C)C[C@@H]3C(=O)NC3CCCCC3)c2[nH]c1=O,0.25 °C,0.22 °C,0.37 °C,-0.67 °C,0.2 °C,-1.37 °C
Cc1cc(-c2cc3ncccc3c(OC[C@H]3CCCNC3)n2)ccc1N(C)C,5.72 °C,0.38 °C,2.65 °C,1.68 °C,0.09 °C,7.37 °C

SMILES,ΔTm [1],ΔTm [2],ΔTm [3],ΔTm [4],ΔTm [5],ΔTm [6]
Cc1nn(C)c(COc2ccc(N3CCN(S(=O)(=O)N(C)C)CC3)cc2)c1-c1cccc2c(CCCOc3cccc4ccccc34)c(C(=O)O)n(CCN3CCOCC3)c12,0.04 °C,0.39 °C,-0.73 °C,0 °C,-0.31 °C,0.6 °C
CCc1nc(C2CCC2)n2nc(-c3ccccc3)[nH]c(=O)c12,0.18 °C,1.98 °C,0.4 °C,1.45 °C,0.11 °C,1.13 °C
COc1cc2c(NC3CCN(C(C)C)CC3)nc(C3CCCCC3)nc2cc1OCCCN1CCCC1,0.15 °C,0.9 °C,0.11 °C,-0.55 °C,0.32 °C,0.5 °C
CS(=O)(=O)NC(=O)CCC/C=C\C[C@H]1C(=O)C[C@@H](O)[C@@H]1/C=C/[C@@H](O)COc1ccccc1,-0.33 °C,0.46 °C,-0.2 °C,0.54 °C,0.01 °C,-0.19 °C
CCCCc1c(-c2ccccc2)nc(N)nc1-c1ccc(OCc2ccccc2)c(F)c1F,-0.08 °C,-0.31 °C,-3.97 °C,-3.51 °C,0 °C,-1.37 °C
O=C(O)CCCCN(CCc1cc(F)ccc1OCc1ccc(-c2ccc(C(F)(F)F)cc2)cc1)Cc1ccc(C(=O)O)cc1,0.64 °C,-0.19 °C,0.21 °C,-1.11 °C,-0.69 °C,0.32 °C
C[S+]([O-])c1ccc(-c2nc(-c3cccc(I)c3)c(-c3ccncc3)[nH]2)cc1 (centres undefined),0.33 °C,-0.2 °C,2.61 °C,5.08 °C,-1.08 °C,-1.53 °C
COc1c(NC(=O)c2cc3cccc(Oc4ccnc(C(=O)N5CCN(C)CC5)c4)c3n2C)cc(C(C)(C)C)cc1NS(C)(=O)=O,0.38 °C,-0.2 °C,0.73 °C,-0.6 °C,0.86 °C,-1.1 °C
C1=Cc2ccccc2C(=C2CCN(CCCCc3nnn[nH]3)CC2)c2ccccc21,-0.16 °C,0.18 °C,-0.15 °C,0.27 °C,-0.08 °C,-0.37 °C
COc1cccc(Cn2cc(C(=O)Nc3ccc(C)c(S(=O)(=O)N4CCOCC4)c3)c(-c3ccc(C)cc3)n2)c1,4.84 °C,3.65 °C,-0.33 °C,1.92 °C,-3.66 °C,3.73 °C
O=C(CCCN1CCC(O)(c2ccc(Cl)cc2)CC1)c1ccc(F)cc1,0.25 °C,0.82 °C,0.25 °C,-0.66 °C,0.38 °C,-0.3 °C
CCCCCCC(Sc1nc(Cl)cc(NCc2ccc(-c3ccccc3)cc2)n1)C(=O)O (centres undefined),-0.03 °C,-0.83 °C,0 °C,0 °C,0 °C,-1.22 °C
Cc1cccc(-c2nn3c(c2-c2ccnc4ccc(C(N)=O)cc24)CCC3)n1,1.72 °C,0.75 °C,3.53 °C,3.04 °C,0.51 °C,-0.95 °C
NCC1CCC(CNc2nc(NCc3ccccc3OC(F)(F)F)ncc2[N+](=O)[O-])CC1 (centres undefined),0.62 °C,-0.56 °C,0.19 °C,3.29 °C,-0.1 °C,1.01 °C
CN[C@@H](C)C(=O)N[C@H](C(=O)N1CCC[C@H]1c1nc(C(=O)c2ccc(F)cc2)cs1)C1CCCCC1,0.09 °C,0.27 °C,0.62 °C,-1.01 °C,0.23 °C,-1.15 °C
CCCCCCCC/C=C\CCCCCCCC(=O)NCCO,-1.47 °C,-0.92 °C,-0.85 °C,-2.08 °C,-1.79 °C,-2.91 °C
CS(=O)(=O)CCNCc1ccc(-c2ccc3ncnc(Nc4ccc(OCc5cccc(F)c5)c(Cl)c4)c3c2)o1,0.09 °C,0.9 °C,0.12 °C,-0.86 °C,0.56 °C,-0.38 °C
CO[C@H]1C[C@@H]2CC[C@@H](C)[C@@](O)(O2)C(=O)C(=O)N2CCCC[C@H]2C(=O)O[C@H]([C@H](C)C[C@@H]2CC[C@@H](O)[C@H](OC)C2)CC(=O)[C@H](C)/C=C(\C)[C@@H](O)[C@@H](OC)C(=O)[C@H](C)C[C@H](C)/C=C/C=C/C=C/1C,0.32 °C,-0.19 °C,-0.1 °C,-0.7 °C,-0.72 °C,-0.26 °C
NC(=O)c1ccc(-c2nc(-c3ccc4c(c3)OCCO4)c(-c3ccccn3)[nH]2)cc1,1 °C,-0.38 °C,5.39 °C,-0.91 °C,0.36 °C,-1.32 °C
